The full ranking holds about 16,000 sequences; the median of “rpm ratio (pull-down/input)” is about 0.94, and the highest 2% start at about 1.7. The list comes from a sample in which the highest values are over-represented; it also holds similar and randomly drawn sequences.

Our source for the binding signal values is publication PMC12820563, “FoxP3 forms a head-to-head dimer in vivo and stabilizes its multimerization on adjacent microsatellites”.

For the assay, the target named is T1, MBP-FoxP1dN (Mus musculus, UniProt P58462 326-579).
T1 sequence: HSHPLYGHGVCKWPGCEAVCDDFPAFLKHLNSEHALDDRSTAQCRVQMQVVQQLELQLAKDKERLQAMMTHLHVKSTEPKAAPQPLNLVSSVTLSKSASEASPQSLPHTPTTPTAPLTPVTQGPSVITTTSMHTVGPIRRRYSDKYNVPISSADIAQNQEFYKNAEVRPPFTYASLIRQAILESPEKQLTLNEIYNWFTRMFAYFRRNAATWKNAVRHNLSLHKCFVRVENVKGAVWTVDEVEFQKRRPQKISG
The assay can be described thus: PD-seq (MBP pull-down with sequencing); 20 mM Tris-HCl pH 7.5, 100 mM NaCl, 1.5 mM MgCl2, 0.4 uM protein, 0.1 uM dsDNA library, 30 min, room temperature, amylose pull-down; high values mean tight binding. Particulars: protein: recombinant; tags: His6-MBP; chain copies: 2; dsDNA, one strand shown. The method, boiled down: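 In Tris pH 7.5 buffer with NaCl and MgCl2, 0.4 µM His6-MBP-tagged mouse FoxP3 or FoxP1 fragment lacking the N-terminus, from E. coli, met 0.1 µM Klenow-filled double-stranded degenerate DNA library for 30 min at room temperature. Three washes on amylose resin followed capture of the complexes, then proteinase K release of DNA, PCR barcoding and Illumina sequencing. Binding is taken as pooled-replicate reads-per-million enrichment of pull-down relative to input.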
For the sequence “GATGATTGTTCTCCCAGCTGATGAATTGACGTAATCGAGTAAACAAATTTTCCTAATCTTTCTGTTCAAGCGCCATCTAC”, the binding signal was 1.75 RPM ratio (pull-down/input).
As to “GATGATTGTTCTCCCAGCTGATGAATTCTGTACATCGAGTAAACAAATTTTCCTAATCTTTCTGTTCAAGCGCCATCTAC”, the binding signal is 1.09 RPM ratio (pull-down/input).
With “GATGATTGTTCTCCCAGCTGATGAATTATGTTGATCGAGTAAACAAATTTTCCTAATCTTTCTGTTCAAGCGCCATCTAC”, the binding signal was 2.81 RPM ratio (pull-down/input).
The figure for “GATGATTGTTCTCCCAGCTGATGAATTCTGTTGTTCGAGTAAACAAATTTTCCTAATCTTTCTGTTCAAGCGCCATCTAC” is 2.6 RPM ratio (pull-down/input); for “GATGATTGTTCTCCCAGCTGATGAATTCTTTACGTCGAGTAAACAAATTTTCCTAATCTTTCTGTTCAAGCGCCATCTAC” it is 0.992 RPM ratio (pull-down/input).
To “GATGATTGTTCTCCCAGCTGATGAATTTTTTGGTTCGAGTAAACAAATTTTCCTAATCTTTCTGTTCAAGCGCCATCTAC” belongs 1.01 RPM ratio (pull-down/input); to “GATGATTGTTCTCCCAGCTGATGAATTGTATATTTCGAGTAAACAAATTTTCCTAATCTTTCTGTTCAAGCGCCATCTAC”, 1.52 RPM ratio (pull-down/input); to “GATGATTGTTCTCCCAGCTGATGAATTGTTTCCTTCGAGTAAACAAATTTTCCTAATCTTTCTGTTCAAGCGCCATCTAC”, 1.44 RPM ratio (pull-down/input).
To “GATGATTGTTCTCCCAGCTGATGAATTCAATGAATCGAGTAAACAAATTTTCCTAATCTTTCTGTTCAAGCGCCATCTAC” belongs 0.93 RPM ratio (pull-down/input).
Turning to “GATGATTGTTCTCCCAGCTGATGAATTTATTACATCGAGTAAACAAATTTTCCTAATCTTTCTGTTCAAGCGCCATCTAC”, the binding signal is 1.21 RPM ratio (pull-down/input).
The figure for “GATGATTGTTCTCCCAGCTGATGAATTTAAGGACTCGAGTAAACAAATTTTCCTAATCTTTCTGTTCAAGCGCCATCTAC” is 0.845 RPM ratio (pull-down/input).
To “GATGATTGTTCTCCCAGCTGATGAATTAACATCGTCGAGTAAACAAATTTTCCTAATCTTTCTGTTCAAGCGCCATCTAC” belongs 0.998 RPM ratio (pull-down/input); to “GATGATTGTTCTCCCAGCTGATGAATTATATCGATCGAGTAAACAAATTTTCCTAATCTTTCTGTTCAAGCGCCATCTAC”, 0.956 RPM ratio (pull-down/input).
To “GATGATTGTTCTCCCAGCTGATGAATTGCGGCTATCGAGTAAACAAATTTTCCTAATCTTTCTGTTCAAGCGCCATCTAC” belongs 1.02 RPM ratio (pull-down/input).
For “GATGATTGTTCTCCCAGCTGATGAATTGGTATTCTCGAGTAAACAAATTTTCCTAATCTTTCTGTTCAAGCGCCATCTAC”, the binding signal was 1.02 RPM ratio (pull-down/input).
The figure for “GATGATTGTTCTCCCAGCTGATGAATTGTAATTATCGAGTAAACAAATTTTCCTAATCTTTCTGTTCAAGCGCCATCTAC” is 1.54 RPM ratio (pull-down/input); for “GATGATTGTTCTCCCAGCTGATGAATTTACTGTTTCGAGTAAACAAATTTTCCTAATCTTTCTGTTCAAGCGCCATCTAC” it is 1.35 RPM ratio (pull-down/input).
To “GATGATTGTTCTCCCAGCTGATGAATTGATGTTTTCGAGTAAACAAATTTTCCTAATCTTTCTGTTCAAGCGCCATCTAC” belongs 2.82 RPM ratio (pull-down/input); to “GATGATTGTTCTCCCAGCTGATGAATTATTTATGTCGAGTAAACAAATTTTCCTAATCTTTCTGTTCAAGCGCCATCTAC”, 1.83 RPM ratio (pull-down/input); to “GATGATTGTTCTCCCAGCTGATGAATTGCTATTTTCGAGTAAACAAATTTTCCTAATCTTTCTGTTCAAGCGCCATCTAC”, 2.22 RPM ratio (pull-down/input).
The figure for “GATGATTGTTCTCCCAGCTGATGAATTAAAGCGCTCGAGTAAACAAATTTTCCTAATCTTTCTGTTCAAGCGCCATCTAC” is 0.953 RPM ratio (pull-down/input); for “GATGATTGTTCTCCCAGCTGATGAATTTTTGAGATCGAGTAAACAAATTTTCCTAATCTTTCTGTTCAAGCGCCATCTAC” it is 0.928 RPM ratio (pull-down/input); for “GATGATTGTTCTCCCAGCTGATGAATTCCCGTTTTCGAGTAAACAAATTTTCCTAATCTTTCTGTTCAAGCGCCATCTAC” it is 0.97 RPM ratio (pull-down/input).
With “GATGATTGTTCTCCCAGCTGATGAATTGGGTCCTTCGAGTAAACAAATTTTCCTAATCTTTCTGTTCAAGCGCCATCTAC”, the binding signal was 0.85 RPM ratio (pull-down/input).
The figure for “GATGATTGTTCTCCCAGCTGATGAATTGCTGATGTCGAGTAAACAAATTTTCCTAATCTTTCTGTTCAAGCGCCATCTAC” is 1.22 RPM ratio (pull-down/input); for “GATGATTGTTCTCCCAGCTGATGAATTGTTTGTGTCGAGTAAACAAATTTTCCTAATCTTTCTGTTCAAGCGCCATCTAC” it is 2.77 RPM ratio (pull-down/input).
The figure for “GATGATTGTTCTCCCAGCTGATGAATTGTATTGTTCGAGTAAACAAATTTTCCTAATCTTTCTGTTCAAGCGCCATCTAC” is 2.26 RPM ratio (pull-down/input); for “GATGATTGTTCTCCCAGCTGATGAATTTAGGCTATCGAGTAAACAAATTTTCCTAATCTTTCTGTTCAAGCGCCATCTAC” it is 0.955 RPM ratio (pull-down/input).
Turning to “GATGATTGTTCTCCCAGCTGATGAATTAACGCGGTCGAGTAAACAAATTTTCCTAATCTTTCTGTTCAAGCGCCATCTAC”, the binding signal is 0.904 RPM ratio (pull-down/input).
To “GATGATTGTTCTCCCAGCTGATGAATTGTGTATTTCGAGTAAACAAATTTTCCTAATCTTTCTGTTCAAGCGCCATCTAC” belongs 1.75 RPM ratio (pull-down/input); to “GATGATTGTTCTCCCAGCTGATGAATTTTAGGGATCGAGTAAACAAATTTTCCTAATCTTTCTGTTCAAGCGCCATCTAC”, 0.823 RPM ratio (pull-down/input).
The figure for “GATGATTGTTCTCCCAGCTGATGAATTTTAATCCTCGAGTAAACAAATTTTCCTAATCTTTCTGTTCAAGCGCCATCTAC” is 0.832 RPM ratio (pull-down/input).
